miR122 inh: raises miR-122 sensor activity in Huh7 cells; Huh7 psiCHECK-miR122 Renilla luciferase sensor, 48 h; activation, % at 12.5 µM; 0.14% of 340,000 active; AID 623901;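 active = mean activation of 30% or more, with every replicate also reaching 30%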;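 also: 0% = median of neutral control wells and 100% = median of positive control wells; higher luciferase signal means stronger suppression of miR-122 activity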
Starred values were filed as active, the others as inactive. Shown is part of a subset that was picked to be rich in hits.

SMILES	miR122 inh
CC(C)CC#Cc1ccc2c(c1)O[C@H](CN(C)C(=O)C1CCOCC1)[C@H](C)CN([C@@H](C)CO)S2(=O)=O	22.8
COc1ccccc1S(=O)(=O)Nc1cccc(S(=O)(=O)N2CCCC2)c1	-77.4
C[C@@H]1CN([C@@H](C)CO)C(=O)Cc2cc(NC(=O)C3CCCCC3)ccc2O[C@H]1CN(C)Cc1ccc(-c2ccccc2)cc1	33.0*
C[C@H](CO)N1C[C@H](C)[C@@H](CN(C)C(=O)CN2CCOCC2)Oc2cc(C#Cc3cccc(F)c3)ccc2S1(=O)=O	3.0
COCC#Cc1ccc2c(c1)O[C@H](CN(C)C(C)=O)[C@@H](C)CN([C@@H](C)CO)S2(=O)=O	-2.4
C[C@H](O)C#Cc1ccc2c(c1)O[C@@H](CN(C)Cc1cccnc1)[C@@H](C)CN([C@H](C)CO)S2(=O)=O	2.8
C[C@@H]1CN([C@H](C)CO)S(=O)(=O)c2ccc(C#Cc3ccccc3)cc2O[C@H]1CN(C)C(=O)Nc1ccccc1	-0.8
CCOc1ccc(S(=O)(=O)N2CCC(C(N)=O)CC2)c2ccccc12	-90.0
COc1ccccc1-c1ccc2c(c1)O[C@@H](CN(C)CC1CCCC1)[C@H](C)CN([C@@H](C)CO)S2(=O)=O	-23.8
CCCNC(=O)N(C)C[C@H]1Oc2ncc(/C=C/c3ccccc3)cc2C(=O)N([C@@H](C)CO)C[C@H]1C	-7.9
COc1ccc(NS(=O)(=O)c2cc(NC(=O)c3ccc(Cl)cc3)ccc2N2CCOCC2)cc1	-101.7
C[C@H](CO)N1C[C@H](C)[C@H](CN(C)C(=O)C2CC2)Oc2ncc(C#Cc3cccc(F)c3)cc2C1=O	-12.5
CNc1nc(NCCOc2ccccc2)c2sccc2n1	36.8*
CO[C@H]1CN(C)C(=O)c2cc(NC(=O)Nc3ccc(Cl)c(Cl)c3)ccc2OC[C@H](C)NC[C@H]1C	50.9*
COc1cccc(-c2ccc3c(c2)O[C@@H](CN(C)C(=O)C2CCCCC2)[C@@H](C)CN([C@H](C)CO)S3(=O)=O)c1	-0.4
COc1cc(/C=N/Nc2nc(Nc3ccc(C)cc3)nc(-n3nc(C)cc3C)n2)cc(OC)c1OC	46.9*
CC(=O)N1[C@H](CNC(=O)C2CC2)[C@@H](c2ccc(-c3ccccc3)cc2)[C@@H]1CO	-200.0
C[C@@H]1CN([C@H](C)CO)C(=O)c2cc(C3=CCCCC3)cnc2O[C@H]1CN(C)Cc1ccccc1C(=O)O	-16.1
COc1cccc(-c2cnc3c(c2)C(=O)N([C@@H](C)CO)C[C@H](C)[C@H](CN(C)C(=O)Nc2ccccc2F)O3)c1	-8.8
CCCNC(=O)N(C)C[C@@H]1Oc2ncc(C#CCC3CCCC3)cc2C(=O)N([C@H](C)CO)C[C@@H]1C	6.6
CCCNC(=O)Nc1ccc2c(c1)OC[C@@H](C)N(C)C[C@H](C)[C@H](OC)CN(C)C2=O	0.0
C[C@@H]1CN([C@@H](C)CO)C(=O)Cc2cc(N(C)C)ccc2O[C@H]1CN(C)Cc1ccc(C(=O)Nc2ccccc2N)cc1	-113.2
C[C@H]1CN([C@@H](C)CO)C(=O)c2cc(/C=C/c3ccccc3)cnc2O[C@@H]1CN(C)C(=O)Cc1ccccn1	6.8
C[C@@H]1CN([C@H](C)CO)S(=O)(=O)c2ccc(-c3ccccc3)cc2O[C@H]1CN(C)S(=O)(=O)c1ccccc1F	-6.4
C[C@H](CO)N1C[C@H](C)[C@@H](CN(C)C(=O)CN(C)C)Oc2ncc(C#C[C@@H](C)O)cc2C1=O	5.8
SMILES	miR122 inh
COCC(=O)N(C)C[C@H]1Oc2cc(-c3cccc(F)c3)ccc2S(=O)(=O)N([C@H](C)CO)C[C@H]1C	13.7
CCNc1nc(N)nc(Oc2ccc(OCCOc3ccccc3)nn2)n1	-151.2
CNC(=O)C[C@@H]1CC[C@@H]2[C@H](COc3ccc(NC(=O)NC(C)C)cc3C(=O)N2C)O1	53.3*
O=C(Nc1ccc(OC(F)F)cc1)Nc1cccc(C(F)(F)F)c1	44.1*
C[C@@H]1CN([C@@H](C)CO)C(=O)c2cc(C#CC3(O)CCCC3)cnc2O[C@H]1CN(C)Cc1ccncc1	-5.1
CC(=O)N(C)C[C@@H]1Oc2cc(C#C[C@H](C)O)ccc2S(=O)(=O)N([C@@H](C)CO)C[C@@H]1C	-1.3
C[C@H](CO)N1C[C@H](C)[C@H](CN(C)Cc2cccnc2)Oc2ncc(-c3ccc(F)cc3)cc2C1=O	-4.9
C[C@@H]1CN([C@H](C)CO)S(=O)(=O)c2ccc(-c3ccc(C(=O)N(C)C)cc3)cc2O[C@H]1CN(C)C(=O)C1CCOCC1	-15.1
CCC(=O)N(C)C[C@H]1Oc2cc(C#C[C@H](C)O)ccc2S(=O)(=O)N([C@H](C)CO)C[C@@H]1C	1.0
CNc1nc(NCC2CCCCC2)c2sccc2n1	42.8*
C[C@@H]1CN([C@H](C)CO)C(=O)c2cc(C#Cc3cccc(F)c3)cnc2O[C@@H]1CN(C)C(=O)C1CC1	6.6
COCC(=O)N(C)C[C@H]1Oc2cc(C#CC(C)C)ccc2S(=O)(=O)N([C@H](C)CO)C[C@H]1C	21.2
COCC(=O)Nc1ccc2c(c1)C(=O)N(C)[C@@H]1CC[C@@H](CC(=O)NC3Cc4ccccc4C3)O[C@@H]1CO2	36.7*

Screens (PubChem BioAssay)
